Screens: PubChem, National Center for Advancing Translational Sciences (NCATS)
The list is not random: actives were taken first. Their share in the collection is about 5.7%.
L3MBTL1 block = qHTS Assay for the Inhibitors of L3MBTL1 | Lethal(3)malignant brain tumor-like protein 1 (Homo sapiens), Q9Y468 | AlphaScreen L3MBTL1–H3K9me1 peptide binding | Potency, µM (titrated, usually from 57.1 µM), inactives show at the top dose activity, negative = inhibition, hits mostly inhibitors | 230,000 tested, 0.66% active; note: potency is the fitted concentration of half-maximal effect; % is set by controls: 0 for no effect and ±100 for the full control effect; nearly all actives have a fitted effect of over 60% in size
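L3MBTL1 50 nM + b-AHA-H3(1-15)K9me1 75 nM, 30 min RT; compound added, 30 min RT; streptavidin donor/Ni-chelate acceptor beads 10 ug/mL each final, 30 min RT dark; AlphaScreen read.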
BAZ2B inh = qHTS Assay for Inhibitors of BAZ2B; 360,000 tested, 4.4% active; AlphaScreen BAZ2B-H3K14Ac peptide displacement; Potency, µM (doses to about 114 µM), without a hit: at the top dose activity change, negative = inhibition, actives largely listed as inhibitors; AID 504333, 2011; note: potency is the fitted concentration of half-maximal effect; % is set by controls: 0 for no effect and ±100 for the full control effect; nearly all actives have a fitted effect of over 60% in size
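Inhibition is scored as reduced AlphaScreen emission. The BAZ2B/b-H3(5-23)K14Ac complex (50 nM each) in PBS pH 7.4, 0.01% Tween-20 meets compound (up to 110 uM) for 30 min at RT before bead addition.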
JMJD2E inh = qHTS Assay for Inhibitors of Human Jumonji Domain Containing 2E (JMJD2E); AID 2147, 2009; 230,000 tested, 1.6% active; JMJD2E catalytic domain, FDH-coupled NADH fluorescence (FDH is formaldehyde dehydrogenase); Potency, µM (highest dose often 57.1 µM), inactives show at the highest dose activity change, negative = inhibition, hits mostly inhibitors; Lysine-specific demethylase 4E (Homo sapiens), B2RXH2; active = well fitted inhibition curve with a large enough effect, not every such curve was filed as active; inconclusive = small, poorly fitted or top-dose-only effect, or another doubt; inactive = no such curve, though single readings can be large or run the other way;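 note: potency is the fitted concentration of half-maximal effect; 0% = wells with enzyme and -100% = buffer wells without enzyme; nearly all actives have a fitted effect of over 50% in size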
HP1b chromo inh = HTS for Inhibitors of HP1-beta Chromodomain Interactions with Methylated Histone Tails. Chromobox protein homolog 1 (Homo sapiens), P83916. AlphaScreen HP1-beta / biotin-H3K9me3 peptide binding. Potency, µM (titrated, usually from 114 µM), for inactives: top-dose activity change, negative = inhibition, most hits filed as inhibitors. 390,000 tested, 0.56% active. AID 540317, 2011; note: potency is the fitted concentration of half-maximal effect; nearly all actives have a fitted effect of over 70% in size
Target sequence (P83916 whole entry, looked up): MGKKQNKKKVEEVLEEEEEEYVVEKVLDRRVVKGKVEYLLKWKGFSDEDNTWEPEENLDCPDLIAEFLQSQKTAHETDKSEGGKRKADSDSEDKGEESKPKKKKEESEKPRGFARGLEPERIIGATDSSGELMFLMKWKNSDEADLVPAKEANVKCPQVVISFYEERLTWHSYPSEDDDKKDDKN
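HP1-beta protein (50 nM final) preincubated 30 min at room temperature with biotinylated H3(1-18)K9me3 peptide (50 nM) in PBS pH 7.4, 0.01% Tween-20, then compound added for 30 min. AlphaScreen streptavidin donor/nickel chelate acceptor beads (10 ug/mL final), 30 min dark, luminescence read.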
PI5P4K alpha inh = qHTS for Inhibitors of phosphatidylinositol 5-phosphate 4-kinase (PI5P4K). 330,000 tested, 1.2% active. AID 652105, 2013. Phosphatidylinositol 5-phosphate 4-kinase type-2 alpha (Homo sapiens), P48426. PI5P4Kalpha enzyme, ADP-Glo luminescence, 60 min; stronger effect = lower value. max response, %; active = max response of -50% or lower; inconclusive = between -30% and -50%; inactive = -30% or higher; note: value at the top dose of about 77 µM; % is set by controls: 0 for no effect and ±100 for the full control effect
Target sequence (P48426 whole entry, looked up): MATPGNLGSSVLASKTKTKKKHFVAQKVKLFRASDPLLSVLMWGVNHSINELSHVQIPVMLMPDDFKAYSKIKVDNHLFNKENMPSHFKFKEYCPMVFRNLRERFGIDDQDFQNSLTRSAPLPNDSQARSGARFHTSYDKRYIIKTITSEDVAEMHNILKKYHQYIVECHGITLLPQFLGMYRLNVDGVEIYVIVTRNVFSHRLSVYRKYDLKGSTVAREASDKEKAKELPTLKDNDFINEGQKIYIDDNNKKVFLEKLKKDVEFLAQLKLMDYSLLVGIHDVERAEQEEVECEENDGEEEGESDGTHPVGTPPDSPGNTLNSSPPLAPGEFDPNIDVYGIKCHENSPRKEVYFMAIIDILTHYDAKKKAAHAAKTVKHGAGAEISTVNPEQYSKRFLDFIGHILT
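Human PI5P4Kalpha with substrate in 0.038 M HEPES pH 7.4, 0.28 mM EGTA, 0.1% CHAPS, 5% DMSO; reaction started with 5 microM ATP (final), 60 min at room temperature. ADP formed read by ADP-Glo luminescence.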
JMJD2A Tudor inh = qHTS Assay for Inhibitors of JMJD2A-Tudor Domain | Potency, µM (highest dose often 114 µM), for inactives: top-dose activity change, negative = inhibition, most hits filed as inhibitors | AlphaScreen JMJD2A-Tudor / H3K4me3 peptide binding | Lysine-specific demethylase 4A (Homo sapiens), O75164 | AID 504339, 2011 | 390,000 tested, 4.4% active; note: potency is the fitted concentration of half-maximal effect; % is set by controls: 0 for no effect and ±100 for the full control effect; nearly all actives have a fitted effect of over 50% in size
An asterisk follows results filed as active; ? = inconclusive; · = no result shown; [ ] = another dose, or the depositor's remark. Unless noted, calls come from the whole dose curve; as a rule, active = well fitted inhibition curve with a large enough effect; inconclusive = small, poorly fitted or top-dose-only effect; inactive = no such curve, though single readings can be large or run the other way.

SMILES	L3MBTL1 block	BAZ2B inh	JMJD2E inh	HP1b chromo inh	PI5P4K alpha inh	JMJD2A Tudor inh
COc1ccc(N2CC(NC(=O)c3cccs3)CC2=O)cc1OC (stereo unspecified)	·	-10%	·	17%	·	-7%
Cc1cc(C)cc(N=Cc2ccc([N+](=O)[O-])s2)c1	8.9µM*	25µM*	?	45µM*	-4	20µM*
COc1ccc(NC(=O)Cn2c(=O)oc3cc(S(=O)(=O)N4CCCCC4C)ccc32)cc1 (stereo unspecified)	·	-2%	·	33%	·	-7%
O=C(NCCCn1ccnc1)c1nn2c(C(F)(F)F)cc(-c3ccc(Br)cc3)nc2c1Cl	?	50µM*	-1%	?	2	45µM*
Cc1oc2c(c1C(=O)NCc1cccc(Br)c1)C1=NCCN1C=N2	·	-7%	·	24%	·	-5%
COc1ccccc1NC(=O)CCN1CC(C)OC(C)C1 (stereo unspecified)	4%	8%	-1%	12%	-2	-10%
O=C(N/N=C/c1ccc([N+](=O)[O-])cc1)c1cnccn1	·	-13%	5%	20%	-1	?
C=CCN1C(=O)/C(=C\c2ccc(OC(=O)c3ccco3)c(OC)c2)SC1=S	·	10µM*	-4%	-20%	0	?
Cc1cccc(Nc2cc(C)nc3ccccc23)c1	-5%	-6%	·	40%	0	-10%
Cc1ccc(NCc2ccc(O)c3ncccc23)cc1C	-19%	13%	1%	11%	-16	?
CCOC(=O)c1c(C)sc(-c2c(-c3cccc(Cl)c3)[nH]c3c2c(=O)n(C)c(=O)n3C)c1O	·	?	·	23%	·	?
CCN(CC)C(=O)CSc1nc2c(sc(=S)n2-c2ccccc2)c(=O)n1-c1ccc(OC)c(OC)c1	·	-2%	·	36%	6	-25%
CCOC(=O)N1CCN(C/C(Cl)=C/c2ccccc2)CC1	2%	?	·	50µM*	-2	1.8µM*
CN(C)c1ccc(O)c2c1CC1CC3C(N(C)C)C(=O)C(C(N)=O)=C(O)[C@@]3(O)C(=O)C1=C2O (stereo partly specified)	·	·	·	3%	0	8.9µM*
Cc1ccc(/C=N/Nc2nc(C(C)(C)C)cs2)o1	-4%	45µM*	-29%	?	1	45µM*
NS(=O)(=O)c1ccc(CCNC(=O)c2nc(SCc3ccccc3F)ncc2Cl)cc1	·	-2%	·	28%	·	-14%
CC(C)Oc1ccc(C(=O)Nc2nc3ccccc3[nH]2)cc1	·	2%	·	46%	-6	-2%
Cc1ccccc1CS(=O)(=O)Cc1ccc(C(=O)NCc2ccccn2)o1	-6%	50µM*	5%	40%	0	-17%
CCOc1ccc(OCCCCN2CCCC2)cc1	·	?	?	-16%	2	45µM*
COc1ccc(C2=NN(c3ccccc3)C(=O)/C2=C\c2ccc(O)c(OC)c2)cc1	·	25µM*	?	16µM*	-5	16µM*
COc1ccccc1/C=C/C=N/n1c(-c2n[nH]c3c2CCC3)n[nH]c1=S	-20%	-26%	?	?	?	35µM*
CCOc1cc(N2CCOCC2)c(OCC)cc1NC(=O)CN1CCC(Cc2ccccc2)CC1	-8%	32µM*	8%	25µM*	2	22µM*
O=C(N/N=C/C(Cl)=C/c1ccc([N+](=O)[O-])cc1)C(=O)Nc1cccc(C(=O)O)c1	-23%	56µM*	-6%	7%	0	?
COc1ccc(-c2csc(/C(C#N)=C\c3ccc(OC)c([N+](=O)[O-])c3)n2)cc1	16%	4%	2%	36%	-7	6%
CCOc1cc(N2CCOCC2)c(OCC)cc1NC(=O)Cc1ccccc1OC	-21%	45µM*	-9%	?	-6	?
SMILES	L3MBTL1 block	BAZ2B inh	JMJD2E inh	HP1b chromo inh	PI5P4K alpha inh	JMJD2A Tudor inh
Clc1cccc(-c2ccc(C=Nc3ccc(N4CCOCC4)cc3)o2)c1	-3%	32µM*	-9%	?	3	?
O=C(Nc1nc(-c2ccco2)c(-c2ccco2)s1)c1c(F)cccc1Cl	?	40µM*	·	?	1	50µM*
S=c1[nH]nc(COc2ccc(Cl)cc2)n1-c1ccccc1	2%[2.29 µM]	-5%	·	23%	-8	-19%
CN1C(=O)CC2(C=CC(=O)C=C2OC(=O)c2ccccc2)c2ccccc21 (stereo unspecified)	·	·	·	37%	·	-19%
O=C(NCc1ccccc1)c1ccc(Cn2c(=O)c3cccn3c3cccnc32)cc1	·	-22%	·	29%	·	10%
CC(C)n1c(O)c(N=NC(=O)Cc2csc(N3CCOCC3)n2)c2ccccc21	-11%	40µM*	10%	19%	-1	-25%
O=C(C1CCCN(Cc2cccnc2)C1)N1CCCCC1 (stereo unspecified)	-4%	22µM*	-11%	?	1	?
Cc1ccc(-c2nc(S(=O)(=O)c3ccc(C)cc3)c(SCC(=O)NC3CCCCC3)o2)cc1	·	1%	·	20%	·	-5%
CCOc1ccc(-c2ccc(/C=C3/C(=N)N4C(C)=CSC4=NC3=O)o2)c([N+](=O)[O-])c1	-27%	?	8%	-19%	-59*	?
Cc1ccc2c(c1)C(=O)C(=O)N2CCCOc1ccccc1	?	50µM*	3%	?	4	56µM*
COC(=O)c1ccccc1NC(=O)COC(=O)/C=C/c1ccco1	-19%	?	5%	12%	-1	-13%
COc1cccc([C@@H]2Oc3ccc(Br)cc3C(=O)[C@H]2OC(=O)NS(=O)(=O)c2ccc(F)cc2)c1	·	·	3%	·	·	·
COc1ccccc1NC(=O)CCn1cnc2ccccc2c1=O	-4%	?	·	?	·	5µM*
COc1cc(OC)c2c(O)c3c(c(-c4c5c(c(O)c6c(OC)cc(OC)cc46)CO[C@@H](C)[C@H]5O)c2c1)[C@H](O)[C@H](C)OC3	?	45µM*	?	?	-90*	50µM*
C#CCCCCCCC#CCN(C)C	-6%	?	16µM*	?	10	1.8µM*
